Source: PubChem BioAssay (The Scripps Research Institute Molecular Screening Center)
SRC1 TRFRET art – TR-FRET detection interference compounds, primary screen, artefact control for PPARgamma SRC-1 recruitment agonists, biochemical, TR-FRET emission ratio | actives 0.34% (n = 99,000) | TR-FRET detection artefact counter-screen; hits give high values | TR-FRET ratio at 8 µM; in the data active means TR-FRET ratio above about 2300
SRC3 TRFRET art – TR-FRET detection interference compounds, artefact control for PPARgamma SRC-3 recruitment agonists, biochemical, TR-FRET ratio; TR-FRET artefact counter-screen, PPARgamma/SRC-3 format; hits give high values; TR-FRET ratio at 8 µM; actives 0.39% (n = 99,000); in the data active means TR-FRET ratio above about 2000
PPARg SRC3 recr – PPARgamma agonists recruiting SRC-3 coactivator, primary screen, biochemical | Peroxisome proliferator-activated receptor gamma (Homo sapiens), P37231 | biochemical PPARgamma/SRC-3 coactivator recruitment assay | activation, % at 8 µM | actives 0.26% (n = 200,000) | AID 731, 2007; in the data active means activation above about 23%;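 further: 0% = DMSO and 100% = reference agonist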
Target sequence (P37231 whole entry, looked up): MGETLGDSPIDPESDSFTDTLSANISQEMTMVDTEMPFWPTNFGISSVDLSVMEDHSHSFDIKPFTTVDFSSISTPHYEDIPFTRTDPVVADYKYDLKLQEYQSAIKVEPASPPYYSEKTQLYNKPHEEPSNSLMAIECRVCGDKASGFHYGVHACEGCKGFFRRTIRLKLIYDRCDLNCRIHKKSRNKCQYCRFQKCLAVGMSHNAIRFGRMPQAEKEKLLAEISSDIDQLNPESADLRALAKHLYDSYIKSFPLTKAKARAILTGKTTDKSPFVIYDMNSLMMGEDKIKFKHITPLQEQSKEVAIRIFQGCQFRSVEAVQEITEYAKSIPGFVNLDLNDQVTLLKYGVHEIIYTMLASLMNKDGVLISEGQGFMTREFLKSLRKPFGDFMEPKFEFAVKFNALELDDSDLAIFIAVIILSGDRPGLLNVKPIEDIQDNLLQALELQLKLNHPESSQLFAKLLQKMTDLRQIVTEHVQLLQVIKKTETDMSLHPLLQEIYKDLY
PPARg SRC1 recr – PPARgamma agonists recruiting SRC-1 coactivator, primary screen, biochemical. Peroxisome proliferator-activated receptor gamma (Homo sapiens), P37231. PPARgamma-SRC-1 coactivator recruitment biochemical assay. activation, % at 8 µM. actives 0.41% (n = 200,000). AID 631, 2007; in the data active means activation above about 19%;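 further: 0% = DMSO and 100% = reference agonist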
PPARg SRC-2 ag – agonists of PPARg-SRC-2 recruitment, primary screen, biochemical, HTS; PPARgamma LBD-SRC-2 recruitment; activation, % at 8 µM; actives 0.34% (n = 200,000);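 further: 0% = vehicle and 100% = reference agonist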
TR-FRET SRC-2 ct – TR-FRET signal artefacts, primary screen, artefact control for PPARgamma SRC-2 agonist project, biochemical | TR-FRET ratio at 8 µM | TR-FRET artefact counter-screen; hits give high values | AID 1049, 2008 | actives 0.4% (n = 200,000); in the data active means TR-FRET ratio above about 2000
PPARg SRC2 conf – agonists of PPARgamma SRC-2 coactivator recruitment, confirmation, biochemical, HTS; AID 1297, 2008; actives 52% (n = 790); biochemical SRC-2 recruitment by PPARgamma; shares compounds with PPARg SRC3 recr; activation, % at 8 µM;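 further: 0% = vehicle alone and 100% = reference agonist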
PPARg SRC1 conf – PPARgamma agonists recruiting SRC-1 coactivator, confirmation, biochemical | shares compounds with PPARg SRC3 recr | PPARgamma–SRC-1 coactivator recruitment biochemical assay | activation, % at 8 µM | actives 43% (n = 790) | AID 1300, 2008; in the data active means activation above about 20%;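 further: 0% = vehicle wells and 100% = reference agonist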
PPARg SRC3 conf – PPARgamma-driven SRC-3 coactivator recruitment agonists, confirmation, biochemical. shares compounds with PPARg SRC3 recr. biochemical PPARgamma-SRC-3 coactivator recruitment, agonist mode. activation, % at 8 µM. actives 29% (n = 790). AID 1301, 2008; in the data active means activation above about 24%;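 further: 0% = vehicle wells and 100% = reference agonist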
The depositor's hits bear a star; nt = no result given. Hits are enriched below; roughly 0.9% of the tested compounds scored in any of these assays. Unless noted, no stated cut-off is given here; in the data, active means activation above about 22%; inactive means the rest.

SMILES	SRC1 TRFRET art	SRC3 TRFRET art	PPARg SRC3 recr	PPARg SRC1 recr	PPARg SRC-2 ag	TR-FRET SRC-2 ct	PPARg SRC2 conf	PPARg SRC1 conf	PPARg SRC3 conf
CCOC(=O)N1CCC(NC(=O)CSc2cc(=O)n(C)c3ccccc23)CC1	nt	nt	48*	47*	49*	2545*	40*	26*	25*
CSc1oc(-c2ccccc2)nc1C(N)=O	nt	nt	30*	18	19	1911	27*	18	17
Cc1ccc(SCC(=O)Nc2ccc(N3CCOCC3)cc2)c(C)c1	1779	1675	3	-4	-8	1502	nt	nt	nt
Cc1cccc(Nc2nn3c(=O)c4ccccc4nc3s2)c1	nt	nt	37*	31*	2	1736	27*	17	15
CCOC(=O)CSc1cc(=O)n(CC)c2ccccc12	nt	nt	32*	28*	36*	2136*	27*	17	19
COc1cc([N+](=O)[O-])cc(/C=N/NC(=O)CC#N)c1O	1835	1695	5	16	13	1776	nt	nt	nt
NC(=O)CSc1ncnc2c1oc1ccccc12	nt	nt	153*	120*	110*	4661*	76*	55*	53*
Fc1ccc2nc(N3CCOCC3)sc2c1	1733	1374	-1	0	1	1359	nt	nt	nt
CCCC1CCC(C(=O)Nn2c(C)nc3ccccc3c2=O)CC1 (configuration not stated)	nt	nt	3	5	-3	1484	nt	nt	nt
CCOC(=O)c1cccc(NC(=O)CSc2nnc(COc3ccccc3C)o2)c1	nt	nt	7	20*	5	1625	5	4	3
O=C(NC(=S)NCC1CCCO1)c1ccc(Br)o1 (configuration not stated)	1809	1529	1	-2	-11	1435	nt	nt	nt
COc1ccc(C2=NN(C(=O)CSc3nc4ccccc4s3)C(c3ccc(F)cc3)C2)cc1 (configuration not stated)	1833	1435	-4	-8	8	1326	nt	nt	nt
COC(=O)c1c(NC(=S)Nc2ccccc2Cl)sc(C)c1C	nt	nt	38*	22*	31*	2012*	31*	24*	19
CCOc1ccc(CCNC(=O)CSc2cc(=O)n(CC)c3ccccc23)cc1OCC	2106	1684	15	20*	31*	2084*	25*	18	17
CN(C)c1ccc(NC(=O)CSc2nc(N)c(C(=O)Nc3ccc(N(C)C)cc3)s2)cc1	nt	nt	20	13	24*	1835	7	11	5
Cn1c(=Nc2ccc(N3CCOCC3)cc2)ccc2ccccc21	nt	nt	-6	-3	-5	1413	nt	nt	nt
Oc1ccc(Br)cc1C=Nc1cccn2cc(-c3ccccc3)nc12	1670	1820	11	19	23*	1895	17	16	14
CC1N(C)c2cccc3cccc(c23)N1C	nt	nt	11	13	25*	1457	24*	17	13
O=C(COc1ccc(Cl)cc1)NC1=NN(c2ccccc2)C(=O)C1	1708	1490	3	0	11	1762	nt	nt	nt
CC(C)CNS(=O)(=O)c1ccc(CCC(=O)NCc2ccncc2)cc1	1644	1300	1	1	3	1662	nt	nt	nt
C=CCOc1ccc(C2C(C(=O)c3cccs3)=C(O)C(=O)N2c2nnc(C)s2)cc1 (configuration not stated)	nt	nt	15	11	17	1771	nt	nt	nt
O=C(Nc1cc(SCC(O)CO)cc([N+](=O)[O-])c1)c1ccc(-n2cnnn2)cc1 (configuration not stated)	1703	1435	28*	62*	59*	1611	10	3	3
CC(=O)c1sc(N2CCOCC2)nc1-c1ccccc1	2416*	2416*	27*	33*	17	2097*	37*	28*	24
O=C(CCCn1c(=O)[nH]c2cc(Cl)ccc2c1=O)NCCC1=CCCCC1	nt	nt	-11	-5	-6	1664	nt	nt	nt
CN(C)c1ccc(NC(=O)Nc2ccc3snnc3c2)cc1	nt	nt	36*	23*	21	1850	4	1	3
SMILES	SRC1 TRFRET art	SRC3 TRFRET art	PPARg SRC3 recr	PPARg SRC1 recr	PPARg SRC-2 ag	TR-FRET SRC-2 ct	PPARg SRC2 conf	PPARg SRC1 conf	PPARg SRC3 conf
COc1ccc(CCC(=O)NNC(=S)Nc2cccc(C(C)=O)c2)cc1	1830	1695	-3	10	4	1567	nt	nt	nt
COc1c(C)cccc1C(=O)NC(=S)Nc1cccc2nsnc12	2682*	2881*	36*	39*	30*	2472*	90*	71*	60*
CCN(CCCNC(=O)CN(C)S(=O)(=O)c1cccc2nsnc12)c1ccccc1	nt	nt	1	5	-3	1744	nt	nt	nt
COc1ccc(/C=N/c2c(-c3ccco3)nc3ccccn23)cc1OC	nt	nt	29*	34*	23*	1874	17	8	6
CCOc1nnnc2c1sc1nc(N3CCOCC3)c3c(c12)CCCC3	nt	nt	-8	-3	-3	1413	nt	nt	nt
Nc1cc2nsnc2cc1Br	nt	nt	334*	230*	265*	6354*	225*	167*	150*
CCCCn1c(SCc2nc(N)nc(Nc3ccccc3C)n2)nc2ccccc2c1=O	nt	nt	-10	-2	-5	1460	nt	nt	nt
CN(CCCNC(=O)CSc1cc(=O)n(C)c2cc(Cl)ccc12)Cc1ccccc1	3308*	2993*	33*	64*	20	2902*	39*	27*	27*
CN(C)c1ccc(/C=C/c2ccc3ccccc3[n+]2C)cc1	3396*	2738*	59*	66*	94*	2876*	41*	33*	31*
CCOc1cc(CNCc2ccncc2)cc(Cl)c1OC	1837	1612	5	2	1	1575	nt	nt	nt
CN(C)c1ccc(N/C=C/C(=O)c2ccc(F)cc2)cc1	nt	nt	27*	8	21	1739	9	5	6
COc1ccccc1C(=O)NNC(=O)c1ccc(NC(=O)CC(C)C)cc1	1403	1579	1	-6	-3	1569	nt	nt	nt
CC(C)Sc1oc(-c2ccco2)nc1S(=O)(=O)c1ccccc1	nt	nt	28*	19*	46*	2119*	55*	46*	35*
